Shown are actives, neighbours in structure and some others; about 19% of the full set was active somewhere.
ELG1 repair inh: blocks ELG1-dependent DNA repair in HEK293T cells | HEK293T ELG1-luciferase reporter, luminescence, 16 h; DNA damage induced by 5-fluorouridine | Potency, µM (highest dose often 46.1 µM), for inactives: at the top dose activity change, negative = inhibition, usual class: inhibitors | hit rate 2.3% among 330,000; note: potency is the fitted concentration of half-maximal effect; nearly all actives have a fitted effect of over 55% in size
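Luminescence from the luciferase reporter, measured 30 min after ONE-Glo reagent at room temperature, was the read-out. Beforehand, 2,000 cells per well were exposed for 16 hr at 37 °C to 5-fluorouridine together with compound or vehicle.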
HT1080 IDH1KD tx: toxicity to HT-1080 IDH1 knockdown cells (counter line). AID 686971. hit rate 2% among 360,000. HT-1080 IDH1 knockdown viability, ATP luminescence, 48 h. Potency, µM (top dose mostly 46.1 µM), for the others: at the highest dose activity, negative = toxicity, usual class: cytotoxic;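 note: potency is the fitted concentration of half-maximal effect; 0% = DMSO wells and -100% = cell-free medium wells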
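Viability of IDH1-knockdown HT-1080 fibrosarcoma cells was assessed by CellTiter-Glo after 48 h at 37 °C with titrated compound; concentration-effect curves were classified by fit quality and response size.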
HT1080-NT tox: kills 2HG-producing HT-1080-NT fibrosarcoma cells; HT-1080-NT fibrosarcoma viability, CellTiter-Glo ATP luminescence, 48 h; Potency, µM (top dose mostly 46.1 µM), for inactives: at the top dose activity, negative = less viability, most hits filed as cytotoxic; hit rate 1.6% among 360,000; AID 686970;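 note: NT is the 2HG producing partner of a matched IDH1 knockdown line; potency is the fitted concentration of half-maximal effect; 0% = DMSO-treated cells and -100% = media-only wells without cells; nearly all actives have a fitted effect of over 55% in size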
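Compounds were tested in concentration-response format on HT-1080-NT cells for 48 hours at 37 degrees C. Cell viability came from CellTiter-Glo luminescence; curves were classified by r2, response magnitude and activity.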
DT40 TDP1 CPT: growth inhibition of DT40 Tdp1-/-;hTDP1 cells with camptothecin (screen for TDP1 inhibitors); hit rate 12% among 420,000; Potency, µM (doses to about 46.2 µM), for inactives: at the highest dose activity change, negative = growth inhibition, hits mostly inhibitors; AID 686979; chicken DT40 Tdp1-/-;hTDP1 cells + 20 nM CPT, ATP luminescence, 48 h; note: potency is the fitted concentration of half-maximal effect; nearly all actives have a fitted effect of over 55% in size
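Chicken DT40 Tdp1-/- cells complemented with human TDP1, 400 cells/well, exposed to compounds plus 20 nM camptothecin for at least 48 h at 37 C; viability read as ATP content by CellTiter-Glo luminescence.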
IL1B secr inh: inflammasome signaling inhibition, IL-1 beta readout. activity change, % at 57.5 µM. THP-1 LPS/ATP IL-1B secretion, AlphaLISA, 16 h; active compounds read low. AID 743279. hit rate 4.7% among 360,000; in the data active = activity change below about -50%; inconclusive = mostly about -30% to -49%
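THP-1 cells pretreated 1 hr with compounds (up to 57.5 uM final), then stimulated with LPS (250 ng/mL final) plus ATP (1.25 mM final); secreted IL-1B measured by AlphaLISA after 16 hr, decreased signal indicating inhibition.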
DT40 TDP1 no CPT: qHTS for Inhibitors of human tyrosyl-DNA phosphodiesterase 1 (TDP1): qHTS in cells in absence of CPT | DT40 Tdp1-/- hTDP1 cells, no CPT, ATP luminescence, 48 h | Potency, µM (series often up to 46.2 µM), for the others: at the highest dose activity change, negative = growth inhibition, hits mostly inhibitors | hit rate 15% among 420,000 | AID 686978, 2013; note: potency is the fitted concentration of half-maximal effect; nearly all actives have a fitted effect of over 55% in size
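Growth kinetics read by CellTiter-Glo luminescence after ≥48 hr at 37 °C. Cells: DT40 Tdp1-/- stably carrying human TDP1, 400 per well, compound exposure in the absence of CPT (DMSO vehicle).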
* marks the source's active call; other numbers are inactive results; ? = inconclusive; / = not tested or not shown. Unless noted, calls come from the whole dose curve; as a rule, active = well fitted curve in the direction sought with a large enough effect; inconclusive = small, poorly fitted or top-dose-only effect, or another doubt; inactive = no such curve, though single readings can be large; an effect the other way counts as inactive or inconclusive. Unless noted, % is set by controls: 0 for no effect and ±100 for the full control effect.

SMILES | ELG1 repair inh | HT1080 IDH1KD tx | HT1080-NT tox | DT40 TDP1 CPT | IL1B secr inh | DT40 TDP1 no CPT
COc1cccc(NC(=S)NC(C)c2ccc(OC)c(OC)c2)c1 (stereo not drawn) | -15% | -9% | -3% | -7% | 0 | -17%
O=C(COC(=O)c1ccc([N+](=O)[O-])o1)Nc1ccc(N2CCOCC2)cc1 | ? | 0% | 0% | -26% | -14 | 27%
COc1ccc(OC)c(NC(=O)c2ccccc2SC)c1 | -11% | 7% | 24% | 2% | -11 | -27%
CCOc1ccc(-n2cc(-c3ccccc3)c3c(=O)[nH]cnc32)cc1 | -12% | -23% | -23% | -6% | -67* | ?
COC(=O)c1cn[nH]c1NC(=S)Nc1ccc(C)cc1Cl | ? | 9% | 1% | ? | 19 | ?
O=S(=O)(c1ccc(Br)s1)N1CCC2(CC1)OCCO2 | 7% | 0% | -6% | -11% | -4 | -21%
CO[C@H]1C=CO[C@@]2(C)Oc3c(C)c(O)c4c(O)c(c(/C=N/N5CCN(C6CCCC6)CC5)c(O)c4c3C2=O)NC(=O)/C(C)=C\C=C[C@H](C)[C@H](O)[C@@H](C)[C@@H](O)[C@@H](C)[C@H](OC(C)=O)[C@@H]1C | / | / | / | 4.7µM* | / | 2.7µM*
COc1ccc(-c2oc3ccccc3c(=O)c2O)cc1OC | / | / | / | -28% | / | -29%
O=C(NCCC1CCCCN1S(=O)(=O)c1cccs1)C(=O)Nc1ccc(F)cc1 (stereo not drawn) | -17% | ? | -12% | ? | -63* | ?
CCCCC1=CC2=C(c3ccco3)C(=O)C(C)(OC(=O)c3ccc(OC)cc3)C(=O)C2=CN1c1ccccc1 (stereo not drawn) | -1% | -1% | 2% | 23µM* | 10 | ?
Fc1ccc(-c2nc3ccc(Br)cn3c2Cc2ccccc2C(F)(F)F)cc1 | / | 2% | -25% | ? | -10 | ?
COc1ccc(CNC(=O)CN(C2CCCCC2)S(C)(=O)=O)cc1 | -10% | 9% | 1% | -16% | 30 | -25%
COc1ccc(OCc2cc(=O)c3ccc4c(c3o2)C=CC(C)(C)O4)cc1OC | ? | -2% | 7% | 16µM* | -12 | ?
O=C(Nc1ccc(Cl)cc1)C1=Cc2ccccc2OC1 | ? | ? | -12% | ? | -27 | 23µM*
COc1ccc(S(=O)(=O)N2CCCC(C(=O)Nc3ccc4c(c3)OCCO4)C2)cc1 (stereo not drawn) | ? | -24% | -2% | 21µM* | ? | ?
Cc1ccc(NC(=O)c2cnn3c2NC(=C2CC2)C=C3C(F)F)cc1 | / | / | / | -13% | / | -24%
Cc1nc2cc(-c3ccccc3)nn2c(C)c1CCC(=O)N1CCN(c2ccc(F)cc2)CC1 | / | / | / | 23µM* | / | 10µM*
CCCN1CNc2c(c(=O)[nH]c(=S)n2CCc2ccc(C)cc2C)C1 | / | 2% | 14% | ? | / | ?
CC(Cc1cccs1)NC(=S)Nc1ccc(Cl)c(Cl)c1 (stereo not drawn) | 14% | -25% | ? | 21µM* | -95* | ?
CCCCN1CCN=C1Nc1ccccc1 | 29% | 10% | 5% | -15% | 14 | 1%
COC(=O)[C@H](C(C)C)N(Cc1ccccc1)S(=O)(=O)CCN1CCCC1 | 9% | -6% | -3% | ? | -6 | ?
O=C(O)CCNC(=O)C12CC3CC(CC(C3)C1)C2 | 7% | 15% | 7% | 2% | 0 | 0%
Cc1ccc(S(C)(=O)=O)cc1C(=O)Nc1cccc(S(=O)(=O)N2CCCCCC2)c1 | 12µM* | -18% | -13% | ? | 15 | -6%
CCCNC(=O)c1ccc(-c2nc3ccccc3s2)s1 | ? | -4% | -8% | ? | -10 | 10µM*
Cc1ccc(-n2nnc(C(=O)Nc3cc(F)ccc3F)c2C)cc1F | / | / | / | -30% | / | ?
SMILES | ELG1 repair inh | HT1080 IDH1KD tx | HT1080-NT tox | DT40 TDP1 CPT | IL1B secr inh | DT40 TDP1 no CPT
C(=N\c1nc2ccccc2n1Cc1ccccc1)/c1cccs1 | ? | -18% | 0% | ? | -68* | ?
COC1(OC)N=C(N)C2(C#N)C(c3ccc4c(c3)OCO4)C12C#N (stereo not drawn) | ? | 0% | -4% | 8.2µM* | -14 | ?
C=CCSC1=N/C(=C\c2cc(OCC)c(OC(C)=O)c([N+](=O)[O-])c2)C(=O)S1 | -7% | 6% | -3% | 16µM* | 19 | ?
Clc1ccc(-c2c[n+]3c(n2-c2ccccc2)SCC3)cc1 | 7.3µM* | -2% | -13% | ? | ? | ?
O=C(O)c1ccc2c(c1)OCCCO2 | 9% | 11% | -6% | -4% | 4 | 7%
O=C(O)CC(C(=O)O)C(=Cc1ccccc1)c1ccccc1 (stereo not drawn) | / | 5% | 0% | -2% | -8 | 3%
Cc1ccc(C(=O)NCC(=O)N(C)Cc2ccc(Cl)cc2Cl)s1 | 11% | 6% | 0% | ? | -6 | ?
CCN(CC)C(=O)c1nn(-c2ccccc2)c2c1C1CCC2(C)C1(C)C (stereo not drawn) | -15% | -9% | -8% | 23µM* | ? | 16µM*

From PubChem BioAssay
